ClpP mod: qHTS Assay for Activators of ClpP; Potency, µM (series often up to 57.5 µM); purified B. subtilis ClpP, FRET peptide cleavage, 20 min; hit rate 1.9% among 340,000; active means well fitted falling curve with a large enough effect; inconclusive means small, poorly fitted or top-dose-only effect; inactive means no such curve, though single readings can be large or run the other way; further: the source files actives as falling curves though it sought activators and does not explain the sign; nearly all actives have a fitted effect of over 65% in size
Target sequence (P80244 whole entry, looked up): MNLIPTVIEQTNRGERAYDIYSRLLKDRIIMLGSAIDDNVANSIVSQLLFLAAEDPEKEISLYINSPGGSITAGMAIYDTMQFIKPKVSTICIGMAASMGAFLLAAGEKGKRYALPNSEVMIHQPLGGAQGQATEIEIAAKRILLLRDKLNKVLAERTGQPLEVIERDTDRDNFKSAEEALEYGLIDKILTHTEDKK
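Purified B. subtilis ClpP, 10 microg/mL final in Tris/HCl pH8 with KCl, BSA, glycerol and Tween-20, cleaved an Abz/nitrotyrosine-quenched decapeptide. Fluorescence (ex 320, em 430) was read at 0 and 20 min at room temperature. Delta was normalized to 5.8 microM ADEP and DMSO/no-enzyme controls.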
GLP1R cytotox: cytotoxicity in counter-screen for GLP-1R inverse agonists; Potency, µM (series often up to 38.3 µM), actives largely listed as inhibitors; AID 624418; HEK293 cAMP-luciferase reporter cells, luminescence, 24 h; hit rate 0.13% among 410,000;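 further: loss of luciferase light is scored as toxicity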
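Step one: seed cells (200 cells/uL, DMEM with 10% Nu serum, 1% pen-strep). Step two: 12-hour incubation at 37 deg C. Step three: pin 23 nL compound, incubate 24 hr. Step four: add luciferase reagent, read luminescence 12 min later.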
GLP1R ag: GLP-1 receptor (human) agonism | HEK293 GLP-1R CRE-luciferase, luminescence, 4-6 h; cells express a hypersensitive GLP-1R form | Potency, µM (highest dose often 45.6 µM), hits mostly activators | P43220 | hit rate 0.007% among 380,000 | AID 624172
Target sequence (P43220 whole entry, looked up): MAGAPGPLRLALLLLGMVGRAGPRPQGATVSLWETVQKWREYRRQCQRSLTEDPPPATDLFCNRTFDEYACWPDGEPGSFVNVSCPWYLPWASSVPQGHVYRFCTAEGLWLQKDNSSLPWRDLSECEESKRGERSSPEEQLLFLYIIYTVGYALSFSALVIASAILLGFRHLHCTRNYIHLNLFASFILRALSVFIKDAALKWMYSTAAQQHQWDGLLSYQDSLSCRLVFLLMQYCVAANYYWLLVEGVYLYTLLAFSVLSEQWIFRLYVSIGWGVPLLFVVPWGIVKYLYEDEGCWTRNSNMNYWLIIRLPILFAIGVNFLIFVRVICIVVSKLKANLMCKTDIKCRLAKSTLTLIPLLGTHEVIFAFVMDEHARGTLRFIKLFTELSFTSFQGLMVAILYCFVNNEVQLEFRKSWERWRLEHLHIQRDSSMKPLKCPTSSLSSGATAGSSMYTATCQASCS
GLP1R inv ag: acts as inverse agonist at human GLP-1 receptor | P43220 | HEK293 GLP-1R CRE-luciferase, luminescence, 24 h; GLP-1R form is constitutively active | Potency, µM (top dose mostly 38.3 µM), hits mostly inhibitors | hit rate 1.6% among 410,000 | AID 624417; further: nearly all actives have a fitted effect of over 55% in size
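qHTS in 1536-well format: reporter HEK293 cells expressing constitutive GLP-1R activity in DMEM + 10% Nu serum, 24 hr with compounds at 37 deg C, luminescence read after 12 min with detection reagent.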
Numbers stand for hits. An excerpt weighted towards active compounds, which were near 3.2% of everything screened. Unless noted, the call rests on the fitted dose curve; in most records, active means well fitted curve in the direction sought with a large enough effect; inconclusive means small, poorly fitted or top-dose-only effect, or another doubt; inactive means no such curve, though single readings can be large; an effect the other way counts as inactive or inconclusive.

For NC(c1csc(NC(=O)Nc2cccc(Cl)c2)n1)C1CCCCC1 (centres undefined) the results were ClpP mod inactive, GLP1R cytotox inconclusive, GLP1R ag inactive and GLP1R inv ag inconclusive.
`CCCNc1nc(-c2cc(C(=O)Nc3ccccc3)on2)cc(C(C)C)n1` gave ClpP mod inactive, GLP1R cytotox inactive, GLP1R ag inactive and GLP1R inv ag inconclusive.
O=C(c1ccccc1)c1nn(-c2ccc(Cl)cc2)c(=O)cc1C(F)(F)F was read as ClpP mod inactive, GLP1R cytotox inconclusive, GLP1R ag inactive and GLP1R inv ag 4µM.
CN1[C@@H]2CC[C@H]1CC(OC1c3ccccc3CCc3ccccc31)C2 (some centres undefined) was read as ClpP mod inactive, GLP1R cytotox inconclusive, GLP1R ag inactive and GLP1R inv ag 2µM.
C=CCCC[C@@H]1OC(=O)CNC(=O)C([C@@H](C)CC)NC(=O)[C@@H]2CCCN2C(=O)C([C@@H](C)CC)OC(=O)[C@H](Cc2ccccc2)N(C)C(=O)[C@H](C(C)C)NC(=O)C1(C)C (some centres undefined) was read as ClpP mod inactive, GLP1R cytotox inconclusive, GLP1R ag inactive and GLP1R inv ag inconclusive.
Screening CCCCCSc1cc(O)c(C(CNC)C(C)C)cc1OC (centres undefined) returned ClpP mod inactive, GLP1R cytotox inactive, GLP1R ag inactive and GLP1R inv ag 10µM.
`Cc1nc2ccccc2c(=O)n1-c1ccccc1Cl` gave GLP1R ag inactive.
`Cc1ccc(-c2nnc(Nc3ccc(Br)cc3)c3ccccc23)cc1S(=O)(=O)NCc1nc2ccccc2[nH]1` gave ClpP mod inconclusive, GLP1R cytotox inactive and GLP1R inv ag inconclusive.
CN1CC(C(=O)c2ccc(F)cc2)C(c2ccc(F)cc2)C1 (centres undefined) was read as ClpP mod inactive, GLP1R cytotox inactive, GLP1R ag inactive and GLP1R inv ag inconclusive.
`Cn1nc(C(C)(C)C)cc1C(=O)N1CCCCC1c1cc(C(=O)Nc2ccc(F)c(Cl)c2)no1` (centres undefined) gave ClpP mod inactive, GLP1R cytotox inactive, GLP1R ag inactive and GLP1R inv ag 10µM.
Screening C=C[C@@H]1C[C@@]1(C)[C@@H](NP(=O)(c1ccccc1)c1ccccc1)c1ccccc1 returned ClpP mod inactive, GLP1R cytotox inactive, GLP1R ag inactive and GLP1R inv ag 10µM.
`O=C(C[C@@H]1CC[C@@H]2[C@H](COC[C@H](O)CN2Cc2cccc(C(F)(F)F)c2)O1)NCc1ccc(Cl)cc1` gave ClpP mod inactive, GLP1R cytotox inactive and GLP1R inv ag 10µM.
Screening CCC(C)c1ccc(NC(=O)COc2c(F)c(F)c(C(F)(F)F)c(F)c2F)cc1 (centres undefined) returned ClpP mod inactive, GLP1R cytotox inconclusive, GLP1R ag inactive and GLP1R inv ag inconclusive.
For COC(=O)C1=C(c2cc3ccccc3s2)C[C@@H]2CC[C@H]1N2C(=O)N1CCC(C)CC1 the results were ClpP mod inactive, GLP1R cytotox inactive, GLP1R ag inactive and GLP1R inv ag 10µM.
For CC(C)[C@@]1(NC(=O)[C@H]2CC3c4cccc5[nH]cc(c45)C[C@H]3N(C)C2)O[C@@]2(O)C3CCCN3C(=O)[C@@H](Cc3ccccc3)N2C1=O (some centres undefined) the results were GLP1R ag inactive.
`Nc1c(S(=O)(=O)c2cccs2)c2nc3ccccc3nc2n1/N=C/c1cccc(O)c1` gave ClpP mod 2.8µM, GLP1R cytotox inconclusive, GLP1R ag inactive and GLP1R inv ag inconclusive.
COC(=O)C1=C(c2ccc(Cl)c(C(F)(F)F)c2)C[C@@H]2CC[C@H]1N2C(=O)N1CCC(O)(c2ccc(Cl)cc2)CC1 was read as ClpP mod inactive, GLP1R cytotox inactive, GLP1R ag inactive and GLP1R inv ag 8.9µM.
CCC(=O)c1cn(Cc2ccccc2C#N)c2ccccc12 was read as ClpP mod inactive, GLP1R cytotox inactive, GLP1R ag inactive and GLP1R inv ag 10µM.
Cn1c(NN=O)nc2ccccc21 was read as GLP1R cytotox inconclusive, GLP1R ag inactive and GLP1R inv ag 4.5µM.
Screening Cc1cccc(NC(=O)c2cc3c(=O)n4ccccc4nc3n2C)c1C returned ClpP mod inconclusive, GLP1R cytotox inactive and GLP1R inv ag inactive.
For Cc1ccc(C(=O)N/N=C/c2ccc(-c3cccc(Cl)c3)o2)cn1 the results were ClpP mod inactive, GLP1R cytotox inconclusive, GLP1R ag inactive and GLP1R inv ag 7.9µM.
CCOC(=O)c1sc(NC(=O)Nc2cccc(Cl)c2)cc1C was read as ClpP mod 32µM, GLP1R cytotox inconclusive, GLP1R ag inactive and GLP1R inv ag 3.5µM.
For C[C@@H](N)[C@@H](O)c1ccc(O)c(O)c1 the results were GLP1R ag inactive.
`O=C(Nc1ccc(Oc2ccccc2)cc1)c1ccc(F)c(S(=O)(=O)N2CCN(c3cccc(Cl)c3)CC2)c1` gave ClpP mod inactive, GLP1R cytotox inactive and GLP1R inv ag inconclusive.
For O=[N+]([O-])c1c(Nc2ccc(O)cc2)cc(Cl)c2nonc12 the results were ClpP mod inactive, GLP1R cytotox inconclusive, GLP1R ag inactive and GLP1R inv ag inconclusive.
O=C(O)c1nn(Cc2ccc(Cl)cc2)c2ccccc12 was read as ClpP mod inactive, GLP1R cytotox inactive, GLP1R ag inactive and GLP1R inv ag inactive.
`COC(=O)C1=C(c2cc3ccccc3s2)C[C@@H]2CC[C@H]1N2C(=O)NC1CC1` gave ClpP mod inactive, GLP1R cytotox inactive, GLP1R ag inactive and GLP1R inv ag inactive.
COc1cccc(-c2nn(-c3ccc(C)cc3)cc2C(=O)N(C)CC(=O)Nc2cccc(F)c2)c1 was read as ClpP mod inactive, GLP1R cytotox inconclusive, GLP1R ag inactive and GLP1R inv ag 7.1µM.
Screening CN1CC(C(=O)c2ccc(Cl)cc2)C(c2ccc(Cl)cc2Cl)C1 (centres undefined) returned GLP1R cytotox inactive, GLP1R ag inactive and GLP1R inv ag 8.9µM.
For CCC(C)C1NC(=O)C2CCCN2C(=O)C(CC(C)C)OC(=O)CCNC(=O)C(C)N(C)C(=O)C(C(C)C)N(C)C1=O (centres undefined) the results were ClpP mod inactive, GLP1R cytotox 4.5µM, GLP1R ag inactive and GLP1R inv ag inconclusive.
C[C@H]1C[C@H](C)C(=O)[C@@H]([C@H](O)CC2CC(=O)NC(=O)C2)C1 was read as GLP1R ag inactive.
CCCn1cc(S(=O)(=O)c2ccc(OC)cc2)c(=O)c2cc(F)c(N3CCCCCC3)cc21 was read as ClpP mod inconclusive, GLP1R cytotox inactive and GLP1R inv ag inactive.
For CCCCNc1ccc2c3c(cccc13)C(=O)N(CCCC)C2=O the results were ClpP mod inactive, GLP1R cytotox inactive, GLP1R ag inactive and GLP1R inv ag 7.1µM.
CCCCCSc1cc(OC)c(CCN(C)C)cc1OC was read as ClpP mod inactive, GLP1R cytotox inactive, GLP1R ag inactive and GLP1R inv ag inconclusive.
